Caspase-1 inhib – blocks human caspase-1 allosterically or competitively. 75,000 compounds, 0.03% hits. P29466. Caspase-1 enzyme, Ac-WEHD-AFC fluorogenic rate. Potency, µM (titrated, usually from 57.5 µM), without a hit: at the top dose activity change, negative = inhibition, most hits filed as inhibitors; active = well fitted inhibition curve with a large enough effect; inconclusive = small, poorly fitted or top-dose-only effect;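 note: plate controls were vehicle for no effect and no substrate for full effect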
GBA activity – human lysosomal glucosylceramidase modulation; P04062; purified enzyme, resorufin glucoside fluorescence (screen aimed at inhibitors), 20 min; Potency, µM; 48,000 compounds, 1.1% hits; in the data active = potency below about 15 µM; inconclusive = mostly about 16 µM to 33 µM;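 note: the screen sought inhibitors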
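Wild-type enzyme at 0.2 nM final in 50mM citric acid/KH2PO4, 10mM sodium taurocholate, 0.01% tween-20, pH 5.9, with resorufin beta-D-glucopyranoside at 30 uM final. Compounds titrated, 20 min at RT, red fluorescence read; AC50 from titration.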
Caspase-7 inhib – allosteric or competitive inhibitors of human caspase-7 | P55210 | 75,000 compounds, 0.02% hits | recombinant caspase-7, Ac-DEVD-AFC fluorescence rate | Potency, µM (series often up to 57.5 µM), without a hit: at the top dose activity change, negative = inhibition, hits mostly inhibitors; active = well fitted inhibition curve with a large enough effect in the main read-out, with a control signal flat, not every such curve was filed as active; inconclusive = small, poorly fitted or top-dose-only effect, or a change in a side signal; note: % of control where 0% means no effect
The depositor's hits bear a star; i = inactive; u = inconclusive; x = not tested or not shown; [ ] = remark or other dose. The entries come from a sample that favours hits as a whole. Potency is the fitted concentration of half-maximal effect.

SMILES | Caspase-1 inhib | GBA activity | Caspase-7 inhib
Cc1ccc(N(C(=O)Cn2nnc(-c3ccc(C)o3)n2)C(C(=O)NC2CCCC2)c2ccco2)cc1 (stereo unspecified) | -3% | >77 | 1%
CCn1c(C)nc2cc(C(=O)OCCC(F)(F)F)ccc21 | 1% | 11* | 8%
COC(=O)[C@@]1(Cc2ccccc2)[C@H]2c3cc(C(=O)N4CCCC4)n(CCO)c3C[C@H]2CN1C(=O)c1ccccc1 | 0% | x | -1%
COc1cccc(NC(=O)N(CCCN2CCOCC2)C(C)c2cc3cccc(OC)c3o2)c1 (stereo unspecified) | 0% | 9.6* | 0%
CCc1ccc(NC(=O)C2CCN(S(C)(=O)=O)CC2)cc1 | -2% | u | -5%
COC(=O)N1CCC2(CCCN(C(c3ccccc3)c3ccccc3)C2)CC1 | -2% | x | -1%
CC(C)CN1CCC2(CC1)CCN(C(=O)c1csnn1)CC2 | -5% | x | -3%
CC1=C(C#N)C(c2cn(-c3ccccc3)nc2-c2cccs2)C(C#N)=C(C)N1 | -13% | i | -8%
c1cncc(CNc2cc(-c3ccc4c(c3)OCO4)ncn2)c1 | -3% | x | 0%
COc1cccc(C(=O)Nc2cccc(-c3nnc(-c4ccccc4)o3)c2)c1 | -1% | x | 0%
CO[C@H]1COC(=O)C/C=C\[C@@H](C)COC(=O)[C@@H](C)NC(=O)C/C=C\[C@@H]1C | 0%[11.5 µM] | x | -1%[11.5 µM]
COc1ccc(C2CC(C(F)(F)F)n3nc(CO)c(Cl)c3N2)cc1OC (stereo unspecified) | 1% | 5.9* | 6%
CS(=O)(=O)Nc1cccc(-c2nccc(-n3ccnc3)n2)c1 | 1% | x | 1%
CC(C)c1ccc(NC(=O)C2CCN(S(C)(=O)=O)CC2)cc1 | -1% | 12* | -1%
COC(=O)c1sc2nc(-c3ccco3)ccc2c1N | 3% | >77 | 0%
COc1ccc(CNc2nc(-c3cccnc3)nn2C(=O)c2ccco2)cc1 | -1% | 11* | 0%
Cc1nn(-c2ccccc2)c2c1C(c1ccncc1)C(C#N)=C(N)O2 (stereo unspecified) | 0% | x | 3%
Cc1cccc(N(C)S(=O)(=O)c2ccc3[nH]cc(C(=O)N4CCOCC4)c(=O)c3c2)c1 | 2% | >77 | 0%
N#CC1=C(SCC(=O)NC2CC2)NC(=O)C(C#N)C12CCCCC2 (stereo unspecified) | 1% | >77 | 5%
O=C(c1ccc(Cc2nc3ccccc3[nH]2)cc1)N1CCCCC1 | -3% | x | -3%
Nc1nc(-c2cccnc2)nn1C(=O)c1ccco1 | 1% | >77 | 1%
CN1[C@@H]2CC(OC(=O)[C@@H](CO)c3ccccc3)C[C@H]1[C@H]1O[C@H]12 (stereo partly specified) | -3% | x | 1%
CC1=C(C(=O)O)N2C(=O)C(NC(=O)C(N)c3ccccc3)C2SC1 (stereo unspecified) | 1% | x | 0%
Cc1ccc(C(=O)NCc2nnc(SCC(=O)Nc3sc4c(c3C#N)CCCC4)n2C)cc1 | -3% | >77 | -6%
CN(C)CCC[C@@H]1c2ccccc2Oc2ccc(C(F)(F)F)cc21 | 0%[11.5 µM] | x | -4%[11.5 µM]
SMILES | Caspase-1 inhib | GBA activity | Caspase-7 inhib
O=C(Nc1nncs1)c1ccccc1Br | -1% | x | 0%
O=S(=O)(Nc1cc(Cl)ccc1N1CCCCC1)c1cccs1 | -2% | 15* | -3%
Cc1ccc(S(=O)(=O)N2CCCCC2)cc1C(=O)c1nccn1C | 1% | 10* | 9%
COc1ccc(C2CC(=O)N3CN(c4ccc(C)c(Cl)c4)CSC3=C2C#N)cc1OC (stereo unspecified) | 32µM* | x | u
COc1ccccc1N1CCN(c2ncnc3c2oc2ccccc23)CC1 | -1% | >77 | 0%
Cn1cc(C2NC(=O)c3c(sc4c3CCCC4)N2)c2ccccc21 (stereo unspecified) | -8% | x | -7%
CCOc1ccc(C2C=C(c3ccccc3)Nc3nnnn32)cc1 (stereo unspecified) | x | 3.7* | u
COc1ccc(N(CC(=O)Nc2ccc3c(c2)OCCO3)S(=O)(=O)c2c(C)noc2C)cc1 | -1% | 12* | -6%
OCCNc1nc(N2CCN(Cc3ccccc3)CC2)nc2ccccc12 | 1% | 13* | 1%
O=C1C(Cl)=C(NC2CCc3ccccc32)C(=O)c2ncccc21 (stereo unspecified) | 1.6µM* | x | u
C[C@@]12C[C@H](O)[C@@H]3[C@H](CCC4=CC(=O)CC[C@]43C)[C@H]1CC[C@@H]2c1csc(-c2ccccc2)n1 | 2%[11.5 µM] | x | -1%[11.5 µM]
c1ccc2nc(N3CCCC3)c(N3CCCC3)nc2c1 | x | >77 | u
CCOc1ccc(-c2cc(C(=O)N/N=C/c3ccc(O)c(OC)c3)[nH]n2)cc1 | 0% | x | 0%
Cc1c(Nc2ncccc2C(=O)O)cccc1C(F)(F)F | 0% | x | 0%
O=c1c(-c2ccc(F)cc2)nc2cncnc2n1Cc1ccc(F)cc1 | -8% | x | -10%
Cc1cc(C)n(-c2ccc(C(=O)Nc3sccc3C(N)=O)cc2)n1 | -3% | 15* | -20%
COc1ccc(Nc2cc(C(=O)NCCCN3CCN(C)CC3)c3ccccc3n2)c(OC)c1 | -1% | >77 | 0%
NC1=NC(c2cn(-c3ccccc3)nc2-c2cccs2)n2c(nc3ccccc32)N1 (stereo unspecified) | -3% | 12* | -4%
Cc1ccc(NC(=O)NC2=N/C(=C(/C#N)C(=O)N3CCCC3)c3ccccc32)cc1 | -2% | 9* | -2%
Cc1noc(/C=C/N(C)C)c1S(=O)(=O)N1CCCC(C(=O)NCc2ccc(Cl)cc2)C1 (stereo unspecified) | -11% | 14* | -11%
COc1ccc(OC)c(S(=O)(=O)n2ccnc2)c1 | -4% | x | 1%
O=S(=O)(Nc1ccc(N2CCCCC2)cc1)c1cccs1 | 0% | >77 | 0%
O=C1CCCC=C1[C@H](O)c1ccc([N+](=O)[O-])cc1 | 0%[11.5 µM] | x | 0%[11.5 µM]
COCc1nnc(NC(=O)c2sc3ccccc3c2Cl)s1 | 0% | >77 | 0%
N#Cc1sc2nc(-c3ccccc3)cc(-c3ccco3)c2c1N | x | >77 | 25µM*
SMILES | Caspase-1 inhib | GBA activity | Caspase-7 inhib
O=C1OC(=O)c2ccccc21 | -1% | x | 0%
CCCc1ccc(S(=O)(=O)NCCc2ccncc2)cc1 | 0% | 7.1* | -3%
COc1ccc(C2C(C(=O)N3CCN(C)CC3)c3ccccc3C(=O)N2C2CCCCC2)cc1 (stereo unspecified) | 3% | x | 1%
Cc1noc(/C=C/N(C)C)c1S(=O)(=O)N1CCCC(C(=O)NCc2ccc(F)cc2)C1 (stereo unspecified) | -4% | x | -6%
Cc1nnc(NC(=O)c2ccccc2F)s1 | 1% | 7.9* | -1%
Cc1ccc(CNc2ccc(O)cc2)cc1 | u | i | -30%
COc1ccc2c(c1)N(C[C@@H](C)CN(C)C)c1ccccc1S2 | 1%[25.7 µM] | x | 1%[25.7 µM]
CCc1nnc(NC(=O)c2ccc(-c3cccc(C(F)(F)F)c3)o2)s1 | 0% | 1.8* | -3%
CC(C)(C)OC(=O)N1CC=C2C(C#N)=C(N)C(C#N)(C#N)C(c3cccs3)C2C1 (stereo unspecified) | u | u | -27%
N#Cc1ccccc1NC(=O)c1ccccc1OCC(=O)NCc1ccco1 | -1% | >77 | -1%
Cc1cc(C)nc(N2CCC(C(=O)O)CC2)n1 | -4% | >77 | -3%
Clc1ccccc1-c1nccc(NCCN2CCOCC2)n1 | 1% | x | -2%
CCN(CC)CCCC(C)n1c(-c2ccccc2)nc2c(NCCOC)nc(C)nc21 (stereo unspecified) | 2% | x | 0%
Cc1cc(C)n(-c2ccc(C(=O)Nc3ccccn3)cc2)n1 | 0% | >77 | 0%
CS(C)(=O)=O | 3% | x | -1%
O=C(O)c1ccc(NS(=O)(=O)c2cccc3ccccc23)cc1 | -3% | x | -1%
O=C(O)c1ccc2cc(-c3ccc(O)c(C45CC6CC(CC(C6)C4)C5)c3)ccc2c1 | -3% | x | -10%
N=C(N)CCNC(=O)[C@@H]1CCC(N)=N1 | -2%[11.5 µM] | x | 0%[11.5 µM]
Cc1ccc(Nc2nc(N3CCOCC3)c3ccccc3n2)cc1 | -3% | x | -4%
